Sampled rows, rich in hits. Any-hit rate of the full collection: about 1.5%.
PP5 inh – PP5 (human) phosphatase inhibition; P53041; purified PP5c, OMFP substrate fluorescence; inhibition, % at 6.7 µM; 320,000 tested, 0.18% active;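 active = inhibition above the campaign's mean inhibition across all tested compounds plus 3 SD, cut at about 9.5% in these data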;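 note: 0% = DMSO only and 100% = 100 µM cantharidin control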
HIF act – HIF pathway transcriptional activation; U2OS HRE-luciferase reporter, luminescence; normalized: DMSO 0%, desferrioxamine 100%; activation, % at 7.5 µM (by protocol); AID 1910; 300,000 tested, 0.32% active;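 active = mean activation of at least 10% of the iron chelator positive control signal, with at least half of replicates also reaching 10%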
PP1 counter – counter-screen for PP5 inhibitors: inhibitors of human PP1-alpha | P62136 | purified PP1alpha, OMFP fluorescence | inhibition, % at 6.7 µM | 320,000 tested, 0.9% active | AID 2235;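 active = inhibition above the mean inhibition of all tested compounds plus 3 SD, computed separately for each screening campaign, cut at about 15% in these data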
Dyrk1A ADPGlo – blocks rat Dyrk1A kinase activity; 310,000 tested, 0.43% active; ADP-Glo luminescence, NFATc1 peptide; inhibition, % at 12.5 µM; in the data active = inhibition above about 50%;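 note: plate controls were vehicle with enzyme for no effect and no enzyme for full effect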
STK33 kinase inh – inhibitors of human STK33 kinase. inhibition, % at 10 µM. AID 2661. 320,000 tested, 0.073% active. Q9BYT3. purified STK33, MBP phosphorylation, ADP-Glo luminescence;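 active = inhibition at or above 25%, using the most active replicate where run in duplicate; inactive = inhibition below 25%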
Target sequence (Q9BYT3 whole entry, looked up): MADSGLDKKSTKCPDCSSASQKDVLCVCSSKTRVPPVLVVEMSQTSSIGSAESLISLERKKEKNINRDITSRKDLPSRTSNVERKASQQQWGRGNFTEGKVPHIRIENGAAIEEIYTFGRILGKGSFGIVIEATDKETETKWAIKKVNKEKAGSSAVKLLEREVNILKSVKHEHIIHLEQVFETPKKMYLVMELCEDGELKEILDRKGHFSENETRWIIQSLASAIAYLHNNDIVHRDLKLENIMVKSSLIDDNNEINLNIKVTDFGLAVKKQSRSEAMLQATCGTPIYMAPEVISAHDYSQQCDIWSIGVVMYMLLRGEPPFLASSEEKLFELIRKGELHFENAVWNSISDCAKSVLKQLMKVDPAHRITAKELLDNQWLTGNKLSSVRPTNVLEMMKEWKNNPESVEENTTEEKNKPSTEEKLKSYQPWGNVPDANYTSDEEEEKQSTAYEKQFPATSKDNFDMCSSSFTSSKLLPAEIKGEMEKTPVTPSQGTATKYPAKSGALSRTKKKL
* marks the source's active call; other numbers are inactive results; nt = no result given.

SMILES | PP5 inh | HIF act | PP1 counter | Dyrk1A ADPGlo | STK33 kinase inh
Cc1ncsc1C(=O)Nc1cccc(C(F)(F)F)c1 | -3.0 | -2.6 | -4.7 | -2.7 | -1.7
COc1cc(-c2cc(-c3ccc(O)cc3)nc(N)c2C#N)ccc1O | 5.2 | 0.5 | -1.1 | 16.5 | 4.0
CCOC(=O)c1c(C)[nH]c(C(=O)CSc2nnc(Nc3ccccc3F)s2)c1C | 3.0 | 0.2 | 17.5* | -1.1 | 1.0
COc1cc(OC)cc(C(=O)O/N=C(\N)c2ccccn2)c1 | 1.8 | 2.3 | -5.5 | nt | -0.1
Fc1cccc(/C=N/Nc2nccnc2Cl)c1 | -0.3 | 78.4* | -4.0 | 4.6 | 1.5
CCOc1ccc(N2C(=O)CC(NCC#N)C2=O)cc1 (stereo not drawn) | 0.5 | -10.7 | -3.2 | -2.3 | 1.7
CC(C)=CCC/C(C)=C/CC/C(C)=C/COc1ccc2ccc(=O)oc2c1 | nt | nt | nt | -1.2 | 0.5
Cc1cc(C)nc(N/N=C/C2=C(O)CC(c3ccc(F)cc3)CC2=O)n1 (stereo not drawn) | 1.9 | 21.9* | 1.0 | nt | -0.8
O=C(Nc1nc(-c2ccccc2)cs1)Nc1ccc(F)cc1F | -0.2 | 1.7 | 6.7 | -6.9 | -0.8
Cc1onc(-c2ccccc2)c1C(=O)Nc1ccc(S(=O)(=O)N2CCCC2)cc1 | -2.5 | 86.7* | -5.0 | nt | -3.8
COc1ccc(C(=O)O/N=C(\N)c2ccccn2)cc1 | 1.1 | -5.7 | 0.6 | 47.1 | 36.7*
COc1ccc(/C=N/NC(=S)Nc2cc(S(=O)(=O)N3CCOCC3)ccc2N2CCOCC2)cc1O | 2.3 | 34.9* | -2.9 | -6.3 | -1.3
CCCCCCCC(=O)N1CCN(c2cc3c(cc2F)c(=O)c(C(=O)O)cn3CC)CC1 | nt | 0.9 | nt | 1.0 | -0.3
c1ccc(-n2ncc3c(NCc4ccco4)ncnc32)cc1 | 1.9 | 9.5* | -1.9 | -1.2 | -2.2
Cc1c(NC(=O)c2ccc(S(=O)(=O)N(C)C)cc2)cccc1-n1cnnn1 | 0.3 | nt | 3.8 | nt | -0.4
Cc1cc(N/N=C/c2ccc(O)cc2O)nc(-c2ccccc2O)n1 | -1.0 | 20.8* | -0.2 | -1.8 | 10.7
CCCCCCN(C(=O)CCCCCN1C(=O)NC(c2ccc(-c3ccccc3)cc2)C(C(=O)OCc2ccccc2)=C1C)C(C(=O)NCCCC)c1ccccn1 (stereo not drawn) | nt | 0.0 | nt | nt | nt
COc1ccc(CCCC(=O)N/N=C/c2cccc(OC)c2O)cc1C | 0.2 | 7.3 | 16.8* | -4.9 | 0.7
O=C(CCCN1C(=O)/C(=C/c2ccccc2Cl)SC1=S)NNC(=O)c1ccccc1Cl | 4.1 | -5.1 | 17.4* | -2.3 | -0.3
Cc1noc(C)c1COc1ccccc1C(=O)NCCc1ccccc1 | nt | nt | nt | -8.7 | nt
Cc1ccccc1Nc1nnc(-c2ccc(C(=O)NCCO)cc2)c2ccccc12 | 2.6 | -25.0 | 1.4 | 0.6 | 0.5
CSc1ccc(C=NNc2ccc(S(=O)(=O)Nc3ccccc3C(=O)O)cc2[N+](=O)[O-])cc1 | nt | nt | nt | nt | -1.4
COc1ccc(CNC(=O)CN(CC2CCCO2)C(=O)CNS(=O)(=O)c2ccccc2)cc1 (stereo not drawn) | 1.9 | -0.1 | -1.3 | nt | -1.2
CSc1nc(N)nc2c1ncn2CC(=O)NCc1ccc2[nH]ccc2c1 | nt | nt | nt | 2.6 | -0.7
Cc1cc(N/N=C/c2ccc(O)cc2O)nc(-n2nc(C)cc2C)n1 | 6.0 | 3.7 | 16.0* | -4.7 | 0.3
SMILES | PP5 inh | HIF act | PP1 counter | Dyrk1A ADPGlo | STK33 kinase inh
Cc1onc(-c2c(Cl)cccc2Cl)c1C(=O)N=C(N)N1CCCC1 | -0.3 | 28.2* | -2.3 | nt | -2.9
CCn1c(N2CCC(Cc3ccccc3)CC2)nc2c1c(=O)[nH]c(=O)n2C | 2.6 | 17.0* | 2.9 | -1.7 | -0.7
C[C@@H]1CN([C@H](C)CO)C(=O)Cc2cc(NC(=O)CCC(F)(F)F)ccc2O[C@@H]1CN(C)S(=O)(=O)c1ccccc1 | nt | nt | nt | -5.1 | nt
CCCn1c2ccccc2c2cnn(CC(=O)NC3CCCC(C)C3C)c(=O)c21 (stereo not drawn) | 0.6 | 13.4* | 5.8 | 2.2 | 0.4
O=[N+]([O-])c1ccc(S(=O)(=O)N2CCN(c3ccnc4cc(Cl)ccc34)CC2)cc1 | 2.7 | -0.7 | 17.3* | 5.5 | -1.2
Cc1nnc(-c2ccccc2)c(=O)n1/N=C/c1c(O)ccc2ccccc12 | 2.3 | 68.8* | 0.1 | -3.4 | -1.1
Nc1[nH]n2c(=O)cc(-c3ccccc3)nc2c1N=Nc1ccc2c(c1)OCO2 | -0.7 | 0.0 | 3.4 | nt | -0.2
CCOC(=O)c1c(C)[nH]c(C(=O)OCC(=O)c2ccccc2)c1C | 1.4 | 2.1 | -2.5 | 11.9 | -0.1
O=S(=O)(c1cccc(Br)c1)N1CCN(c2ccnc3cc(Cl)ccc23)CC1 | 3.9 | 0.3 | 5.7 | -0.2 | -2.0
O=C(Nc1nc(NC(=O)c2ccco2)n(-c2ccccc2)n1)c1ccccc1 | 0.5 | 12.0* | 13.8 | -0.1 | 2.0
Cc1ccc(CNC(=O)COC(=O)Cc2ccc(-c3ccccc3)cc2)cc1 | -6.2 | 2.1 | 16.0* | -8.3 | -0.4
CC1(C)CC(=O)C=C(CN2C(=O)c3ccccc3C2=O)C1=O | -0.5 | nt | 0.1 | -3.1 | -1.8
Cc1c(/C=C(\C#N)c2nn(-c3ccccc3)c(N)c2C#N)c2ccccc2n1Cc1ccc(F)cc1 | 1.1 | 0.2 | -6.9 | 3.5 | -1.2
COc1ccc(CNC(=O)CN(CC2CCCO2)C(=O)CNS(=O)(=O)c2ccc(C)cc2)cc1 (stereo not drawn) | 3.3 | 27.0* | -0.4 | -10.1 | 0.4
COc1ccc(/C=N\NC(=O)c2ccccc2)cc1COc1ccccc1 | 0.4 | 0.8 | -1.9 | 0.7 | -0.6
CNC(=S)N1CCN(c2c(F)cc3c(=O)c(C(=O)O)cn(C4CC4)c3c2OC)CC1C (stereo not drawn) | 4.8 | -0.6 | 15.9* | 0.4 | -0.7
COc1ccccc1CN(Cc1ccco1)S(=O)(=O)c1ccc(-n2cnnn2)c(OC)c1 | 1.9 | 0.0 | -3.2 | -6.0 | -0.4
COc1cc(/C=N/NC(=O)c2ccncc2)ccc1OCc1cnc(Cl)s1 | -0.1 | -0.3 | -5.5 | 4.6 | -1.7
COc1ccc(-c2csc(NNC3=NCCCCC3)n2)cc1 | -1.8 | 205.3* | -3.5 | nt | -0.3
CCCn1c(NC(=O)c2cccc(S(=O)(=O)N3CCCC3)c2)nc2ccccc21 | -0.5 | 1.2 | 3.2 | 34.7 | 44.4*
Cc1ccc2nc(-c3ccc(NC(=O)CSc4nc(N)cc(=O)[nH]4)cc3)sc2c1 | -2.0 | 2.6 | 15.7* | -1.8 | -2.2
O=C(Nc1cccc(Cl)c1)Nc1cccc(C(=O)O)c1 | 1.9 | 11.7* | -6.7 | 32.8 | 0.6
COc1ccc(C2CC(c3ccccc3)=NN2C(=O)CN2N=NC3C(=O)N(c4cccc(F)c4)C(=O)C32)cc1 (stereo not drawn) | 1.8 | 0.4 | 16.6* | -8.6 | -0.6
O=C(O)CC(c1cccc(O)c1)N1Cc2ccccc2C1=O (stereo not drawn) | 1.2 | 0.6 | 0.4 | 1.0 | -0.6
COc1ccccc1/C=N/NC(=O)c1c(-c2ccccc2)noc1C | 1.4 | 0.3 | -1.6 | 2.5 | 0.2
O=c1[nH]cc(S(=O)(=O)Nc2ccc3c(c2)OCO3)c(=O)[nH]1 | 1.9 | 1.1 | -2.9 | 8.4 | 0.3
CC(C)Cc1nnc(NC(=O)c2ccc(S(=O)(=O)N3CCCC3)cc2)s1 | nt | nt | nt | -4.5 | nt
CCN1/C(=C/C=C/c2oc3ccc4ccccc4c3[n+]2CC)Oc2ccc3ccccc3c21 | -0.7 | -3.7 | 48.9* | nt | 0.0
COc1ccc(CCNC(=O)CC(NC(=O)c2ccccc2Cl)c2ccccc2)cc1 (stereo not drawn) | 0.7 | 46.3* | 12.2 | -3.4 | 0.5
